# Bioassay records deposited in PubChem BioAssay by National Center for Advancing Translational Sciences (NCATS).
# TDP1 cell CPT: DT40-hTDP1 cell growth loss with CPT | chicken DT40 Tdp1-/-;hTDP1 cells + 20 nM CPT, ATP luminescence, 48 h | Potency, µM (doses to about 46.2 µM), inactives show top-dose activity change, negative = growth inhibition, usual class: inhibitors | 420,000 tested, 12% active | AID 686979; also: potency is read from the fitted curve at half-maximal effect; % is scaled to controls: 0 for no effect and ±100 for the full control effect; nearly all actives have a fitted effect of over 55% in size
#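 Chicken DT40 Tdp1-/- cells stably complemented with human TDP1 were seeded at 400 cells/well in medium containing 20 nM camptothecin, exposed to pin-transferred compounds, and grown at 37 °C for at least 48 hr. Viability was read as ATP luminescence.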
# S-ASM inh: inhibitors of human secretory acid sphingomyelinase; Potency, µM (highest dose often 57.5 µM), inactives show at the top dose activity change, negative = inhibition, most hits filed as inhibitors; P17405; 340,000 tested, 0.006% active; AID 504937; placental ASM, HMU-PC fluorogenic substrate, 60 min; also: potency is read from the fitted curve at half-maximal effect
# Target sequence (P17405 47-631 limits assumed): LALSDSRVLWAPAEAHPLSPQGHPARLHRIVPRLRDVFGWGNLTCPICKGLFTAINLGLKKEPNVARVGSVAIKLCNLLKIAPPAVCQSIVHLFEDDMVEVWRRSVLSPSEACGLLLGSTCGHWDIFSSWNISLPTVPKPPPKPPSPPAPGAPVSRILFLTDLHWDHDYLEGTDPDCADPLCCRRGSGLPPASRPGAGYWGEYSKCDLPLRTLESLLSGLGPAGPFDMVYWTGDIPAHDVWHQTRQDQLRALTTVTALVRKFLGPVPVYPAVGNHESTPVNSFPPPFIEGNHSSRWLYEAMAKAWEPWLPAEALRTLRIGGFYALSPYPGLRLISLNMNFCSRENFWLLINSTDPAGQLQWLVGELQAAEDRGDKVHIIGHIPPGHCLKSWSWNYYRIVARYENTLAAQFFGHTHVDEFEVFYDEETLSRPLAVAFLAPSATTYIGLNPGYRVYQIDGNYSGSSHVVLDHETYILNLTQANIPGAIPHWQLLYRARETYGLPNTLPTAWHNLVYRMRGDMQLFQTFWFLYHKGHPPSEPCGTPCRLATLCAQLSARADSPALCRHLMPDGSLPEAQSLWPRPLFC
#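 Fluorescence read-out (Ex 386 nm, Em 447 nm) after stopping the reaction at pH 10. Enzyme: ASM from human placenta; substrate HMU-PC0, 9 uM final; 60 min, 37 °C. Compound preincubation 10 min, ambient temperature.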
# TGFb SMAD3 inh: TGF-b pathway inhibition; Potency, µM (series often up to 46.1 µM), for the others: at the top dose activity, negative = inhibition, hits mostly inhibitors; 410,000 tested, 1.2% active; HepG2 CAGA-GFP TGF-b/SMAD3 reporter, GFP fluorescence, 18 h; TGF-beta stimulated, 500 pg/mL final; AID 588855; also: potency is read from the fitted curve at half-maximal effect; % is scaled to controls: 0 for no effect and ±100 for the full control effect; nearly all actives have a fitted effect of over 65% in size
#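 HEPG2 CAGA-GFP reporter cells (1000/well, DMEM with 1% FBS) received compounds, then recombinant TGF-beta at 500 pg/mL final for 18 hours at 37 degrees C. Per-cell GFP summed per well was normalised to unstimulated and stimulated DMSO controls before curve fitting.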
# HepG2 tox: kills HepG2 cells in TGF-b inhibitor counter-screen | HepG2 CAGA-GFP viability, ATP luminescence, 18 h | Potency, µM (top dose mostly 46.1 µM), without a hit: top-dose activity change, negative = cytotoxicity, usual class: cytotoxic | 410,000 tested, 0.76% active | AID 588856; also: potency is read from the fitted curve at half-maximal effect
#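 HepG2 CAGA-GFP cells (1000/well, DMEM with 1% FBS) received compound, then TGF-beta at 500 pg/mL final, and were incubated 18 hours at 37 degrees C. Viability was read by CellTiter-Glo luminescence. Media-only wells were set as complete cell-killing and DMSO as no toxicity.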
# IL-1B inflam inh: inhibitors of inflammasome signaling (IL-1 beta secretion); 360,000 tested, 4.7% active; activity change, % at 57.5 µM; THP-1 LPS/ATP IL-1B secretion, AlphaLISA, 16 h; hits give low values; in the data active = activity change below about -50%; inconclusive = mostly about -30% to -49%; also: % is scaled to controls: 0 for no effect and ±100 for the full control effect
#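 THP-1 cells pretreated 1 hr with compounds (up to 57.5 uM final), then stimulated with LPS (250 ng/mL final) plus ATP (1.25 mM final); secreted IL-1B measured by AlphaLISA after 16 hr, decreased signal indicating inhibition.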
# DT40 TDP1 no CPT: qHTS for Inhibitors of human tyrosyl-DNA phosphodiesterase 1 (TDP1): qHTS in cells in absence of CPT. DT40 Tdp1-/- hTDP1 cells, no CPT, ATP luminescence, 48 h. Potency, µM (top dose mostly 46.2 µM), for inactives: top-dose activity change, negative = growth inhibition, actives largely listed as inhibitors. 420,000 tested, 15% active; also: potency is read from the fitted curve at half-maximal effect; % is scaled to controls: 0 for no effect and ±100 for the full control effect; nearly all actives have a fitted effect of over 55% in size
#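 Camptothecin absent (DMSO only). Human TDP1-complemented DT40 knockout cells, 400 cells/well, 37 °C for minimum 48 hr; ATP measured via CellTiter-Glo, 30 min dark incubation, luminescence.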
# Active calls of the source: *; i = inactive; ? = inconclusive; · = no result shown. Compounds with a hit are over-represented: about 19% of the library has one in this group of screens. Unless noted, calls follow the shape of the dose curve; as a rule, active = well fitted curve in the direction sought with a large enough effect; inconclusive = small, poorly fitted or top-dose-only effect, or another doubt; inactive = no such curve, though single readings can be large; an effect the other way counts as inactive or inconclusive.
SMILES,TDP1 cell CPT,S-ASM inh,TGFb SMAD3 inh,HepG2 tox,IL-1B inflam inh,DT40 TDP1 no CPT
COc1cc(C23CCCN(CCC(C(C)(C)C)C2)C32OCCO2)cc(OC)c1OC (stereo not drawn),?,·,·,·,-2,23µM*
CC(C)CCNC(=O)c1ccc2c(c1)NC(=O)C(CS(=O)(=O)Cc1cccc(Br)c1)N2 (stereo not drawn),-27%,·,2%,-34%,·,?
Cc1ccc(C)c(NC(=S)NCCc2c[nH]c3ccccc23)c1,?,-1%,?,-16%,-58*,13µM*
Cc1ccc(-n2c(C)cc(/C=N/NC(=O)c3ccncc3)c2C)cc1,?,-2%,-8%,0%,11,-17%
OCCNC(=S)NC1CCCCC1,-3%,5%,-2%,-14%,12,-14%
CN(C)c1ccc(/C=C/c2ccnc3ccc(O)cc23)cc1,?,·,19%,-36%,·,?
CCc1nnc(NC(=O)CCC(=O)Nc2ccccc2)s1,-4%,0%,4%,-18%,0,-1%
CCNS(=O)(=O)c1ccc(NC(=O)Cn2cc([N+](=O)[O-])cn2)cc1,11%,-4%,-2%,-44%,1,8%
c1ccc(-n2nnnc2SCc2cccc(CSc3nnnn3-c3ccccc3)n2)cc1,?,-2%,?,-21%,-10,13µM*
Cc1c(Cl)cccc1NC(=O)CCN1C(=O)c2ccccc2Sc2ncccc21,?,·,?,-35%,·,?
COc1ccc(CN(C)C(=O)c2cccc(NS(=O)(=O)c3ccccc3)c2)c(OC)c1,-27%,-1%,0%,-4%,-15,0%
O=C(COC(=O)c1ccc(-c2ccc([N+](=O)[O-])cc2)o1)NC(=O)NC12CC3CC(CC(C3)C1)C2,16µM*,-6%,-4%,-6%,-24,13µM*
Cc1ccc(Cn2c(=O)n(Cc3ccco3)c(=O)c3sc4ccccc4c32)cc1,?,·,-23%,-10%,·,?
OCC(O)C(O)[C@H](O[C@H]1OC(CO)C(O)C(O)C1O)[C@H](O)CO (stereo partly drawn),-3%,·,·,·,·,3%
Cc1ccc(NC(=O)CSc2nn(-c3ccccc3)c(=S)s2)cc1S(=O)(=O)N(C)C,5.2µM*,-9%,?,-20%,-1,5.2µM*
O=C(CC1(O)C(=O)N(C/C=C/c2ccccc2)c2ccccc21)c1ccccn1 (stereo not drawn),1.3µM*,-3%,?,0%,34,0.89µM*
Cc1nnsc1C(=O)N1CCCC(Nc2ccc(C(C)C)cc2)C1 (stereo not drawn),-28%,3%,-5%,-13%,51,-13%
O=c1oc2ccccc2c(O)c1Sc1ccc(Cl)cc1,-22%,12%,?,-10%,5,?
CCOC(=O)c1[nH]c2ccc(OC)cc2c1NC(=O)c1ccc(OC)c(OC)c1,-24%,33%,3%,-7%,0,?
CCC(C)n1c(SCc2ccc(C(C)(C)C)cc2)nc2ccsc2c1=O (stereo not drawn),13µM*,·,4%,-7%,·,13µM*
COc1ccc(Cl)cc1NC(=O)CN(C)C(=O)c1ccc(-n2nc(C)cc2C)cc1,18µM*,-2%,-27%,-20%,-26,15µM*
CC1(C)CC(=O)CC(C2(O)C(=O)N(Cc3ccccc3)c3ccccc32)O1 (stereo not drawn),2.6µM*,-2%,-5%,-6%,21,1.8µM*
